Compound activity from PubChem.
PfM18AAP inh-1 = PfM18AAP enzyme inhibition; recombinant PfM18AAP, H-Glu-NHMec fluorogenic cleavage; inhibition, % at 7.35 µM; 1.2% of 290,000 active; AID 1822;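 active = inhibition above the campaign mean inhibition over all tested compounds plus 3 SD, cut at about 28% in these data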;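 also: 0% = plate median of test compound wells and 100% = 2 mM ZnCl2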
A3G deaminase = inhibitors of human APOBEC3G DNA deaminase. recombinant A3G, ssDNA deamination FAM/TAMRA fluorescence. 0.28% of 330,000 active. inhibition, % at 20 µM;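 active = inhibition of at least 40% at 20 µM, with no more than 30% in the related APOBEC3A deaminase screen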;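 also: plate controls were DMSO wells with A3G for no effect and wells lacking A3G enzyme for full effect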
CR mimetic SO = caloric restriction mimetics inhibiting age-related superoxide in yeast; 0.18% of 330,000 active; AID 2690; S. cerevisiae aged cells, superoxide DHE fluorescence; active compounds read low; superoxide response (% of plate mean), % at 10 µM;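 active = superoxide response under a set limit, about three screen SD below normal, cut at about 65% in these data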;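 also: yeast aged for seven days with compound at 30 °C before DHE staining; 100% = average MFI of all compound-treated wells on the plate with controls excluded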
ALR inh = human ALR oxidase inhibition via reduced H2O2 | 3.8% of 290,000 active | purified ALR, DTT oxidation, H2O2 HRP-luminol luminescence | inhibition, % (no concentration beside the values);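 active = mean replicate inhibition above about 79%, with every replicate also reaching it, limit read from the data; inconclusive = only one of the two criteria met; inactive = mean below limit and not every replicate reaching it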
Target sequence (P55789 whole entry, looked up): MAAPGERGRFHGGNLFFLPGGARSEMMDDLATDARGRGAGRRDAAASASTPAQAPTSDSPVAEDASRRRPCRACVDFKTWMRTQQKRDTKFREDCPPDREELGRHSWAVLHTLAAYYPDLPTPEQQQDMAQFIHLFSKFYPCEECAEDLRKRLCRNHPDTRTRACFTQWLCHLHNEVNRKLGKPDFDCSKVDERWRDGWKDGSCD
APOBEC3A inh = human APOBEC3A DNA deaminase inhibition; recombinant A3A, FAM/TAMRA ssDNA deamination fluorescence; AID 493011; P31941; inhibition, % at 20 µM; 0.41% of 330,000 active;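 active = at least 40% inhibition at 20 µM here, with at most 30% in a related deaminase screen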;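 also: plate controls were A3A with DMSO for no effect and wells lacking A3A enzyme for full effect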
Target sequence (P31941 whole entry, looked up): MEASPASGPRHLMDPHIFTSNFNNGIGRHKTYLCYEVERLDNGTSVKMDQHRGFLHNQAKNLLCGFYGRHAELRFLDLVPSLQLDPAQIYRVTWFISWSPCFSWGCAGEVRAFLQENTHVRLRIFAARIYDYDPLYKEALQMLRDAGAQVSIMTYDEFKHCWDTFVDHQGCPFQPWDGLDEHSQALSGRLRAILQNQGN
NRP1-CendR mod = alters CendR peptide binding to human NRP-1; FAM-RPARPAR peptide binding to NRP-1, fluorescence polarization; O14786; inhibition, % at 25 µM; 0.85% of 360,000 active; AID 602438;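 active = inhibition or corrected inhibition above about 18%, plus a signal ratio from 0.5 to 1.5, limit read from the data, passing the limit was not always enough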
PfM18AAP inh-2 = PfM18AAP inhibition, confirmation | inhibition, % at 7.35 µM | 28% of 2,400 active | recombinant PfM18AAP, H-Glu-NHMec fluorogenic cleavage | AID 2170 | shares compounds with PfM18AAP inh-1;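 active = mean inhibition over replicate wells above the hit cutoff set for the earlier primary screen, cut at about 29% in these data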;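 also: 0% = median of test compound wells and 100% = 2 mM ZnCl2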
CTSL1 counter = Cathepsin L (human) inhibition, confirmation. 2,400 tested, under 10 active. shares compounds with PfM18AAP inh-1. purified cathepsin L1, Z-Leu-Arg-MCA fluorescence. inhibition, % at 5.96 µM;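 active = average inhibition across replicates above the hit cutoff set in the earlier primary screen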;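 also: 0% = median of test compound wells and 100% = Z-Phe-Ala-diazomethylketone 1 µM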
* = called active by the depositor; u = inconclusive; x = no result given. Most compounds without a hit are left out; they make up all but 5.2% or so of the library.

SMILES | PfM18AAP inh-1 | A3G deaminase | CR mimetic SO | ALR inh | APOBEC3A inh | NRP1-CendR mod | PfM18AAP inh-2 | CTSL1 counter
C/C(=N\Nc1nc2ccccc2[nH]1)c1ccc(N2CCOCC2)cc1 | 46* | -8 | 96 | 52 | -6 | -2 | -69 | -5
CCOC(=O)c1c(NC(C)=O)sc2c1CCN(Cc1ccccc1)C2 | 1 | -13 | 110 | 1 | -7 | -8 | x | x
O=[N+]([O-])c1ccc(-c2ccc(/C=N/n3cnnc3)o2)c(Br)c1 | 51* | -5 | 100 | 38 | 0 | 0 | -10 | 4
Cc1ccc(S(=O)(=O)NCC(=O)N(CC2CCCO2)C(C(=O)NC2CCCC2)C(C)C)cc1 (stereo not given) | 1 | -5 | 89 | x | -2 | 7 | x | x
Cc1ccc(-c2nnc(N3CCN(C(=O)CSc4ncn[nH]4)CC3)c3ccccc23)cc1 | 42* | -5 | 79 | -1 | -2 | -16 | -1 | 0
C=CCNCCOCCOc1ccc(C)cc1Br | 4 | -7 | 78 | -2 | -7 | 7 | x | x
CNc1nnc(-c2cc3cc(Cl)ccc3oc2=O)s1 | 13 | -5 | 111 | -22 | -4 | -11 | x | x
CCCCOC(=O)C1=C(C)NC(=O)NC1c1cc2c(cc1Br)OCO2 (stereo not given) | -4 | -3 | 109 | -9 | -5 | 10 | x | x
O=C1C(C2=NC(c3ccccn3)C3C(=O)N(c4ccccc4)C(=O)C23)=C(O)c2ccccc21 (stereo not given) | 71* | -3 | 92 | -3 | -5 | -4 | -30 | 2
CCOC(=O)N1CCN(S(=O)(=O)c2ccc(C(=O)NNc3nc4c(C)cccc4s3)cc2)CC1 | 38* | -5 | 99 | 58 | -2 | -15 | -16 | 5
COC(=O)c1cc(OC)nc(OC)c1 | -1 | 1 | 102 | x | -1 | 10 | x | x
CC1CCC(NC(=O)Cn2ncc3ccccc32)CC1 (stereo not given) | -9 | -5 | 91 | -1 | -1 | 1 | x | x
COC(=O)C1=C(C(C)=O)C(c2ccc(C(=O)OC)cc2)n2nnnc2N1 (stereo not given) | 52* | 0 | 104 | -4 | -18 | -8 | -39 | -3
Cc1cccnc1NC(=S)NCCc1ccccc1 | 42* | -7 | 80 | x | -2 | -5 | 1 | 1
Cc1ccc(NC(=O)Nc2nnc([C@@H]3C[C@H](O)[C@@H](CO)O3)s2)cc1 | x | x | x | x | x | -1 | x | x
CCCCCC(=O)Nc1ccccc1N1CCN(c2ccccc2)CC1 | -13 | -1 | 105 | 15 | 0 | -17 | x | x
Oc1ccc(/C=C/c2cc(O)cc(O)c2)cc1 | 59* | -6 | 111 | 79* | 1 | -11 | 59* | 0
N#C/C(=C\c1ccc(O)c(O)c1)C(=O)N1CCCC1 | 56* | 2 | 88 | 100* | 0 | 14 | 21 | 3
CCOC(=O)c1ccc(NC(=O)c2sc3nc(N4CCOCC4)c4c(c3c2N)CCCC4)cc1 | 42* | 5 | 114 | -3 | -4 | -1 | -17 | -2
CN1CCc2cccc3c2[C@@H]1Cc1ccc(O)c(O)c1-3 | 36* | 39 | 96 | x | 0 | 26* | 79* | 3
O=C(CSc1ncn[nH]1)Nc1c(Br)cc([N+](=O)[O-])cc1Br | 50* | -6 | 114 | -16 | -3 | -1 | 23 | -13
S=c1sc2c(N3CCN(Cc4ccccc4)CC3)ncnc2n1-c1ccccc1 | -10 | 1 | 97 | 1 | -4 | 12 | x | x
COc1ccc(NC(=S)Nn2cnnc2)cc1OC | 79* | 22 | 103 | x | -3 | 6 | 76* | 0
CCOc1cc(CN2CCOCC2)cc(C(C)=O)c1 | -3 | -3 | 89 | 4 | -1 | -1 | x | x
CCN(CC(=O)Nc1ccc(NC(C)=O)cc1)C(=O)/C=C/c1cn(Cc2ccccc2)nc1-c1cccnc1 | x | -10 | 109 | x | 20 | -26 | x | x
CC(C)n1c(=S)[nH]c2c1c(=O)[nH]c(=O)n2C | 36* | 0 | 87 | 13 | -7 | 6 | 29* | -1
COc1ccc(-n2c(O)c(/C=C3\C=Nc4ccccc43)c(=O)[nH]c2=O)cc1 | 32* | -11 | x | x | -6 | -56 | 0 | -2
COc1ccc(C(=O)n2cnnc2N)cc1 | 48* | 0 | 87 | 5 | 1 | -11 | 61* | 1
CCOc1cc(C(=O)N2CCCC2)cc(OCC)c1OCC | -5 | -9 | 108 | 0 | -7 | 1 | x | x
